High-throughput results as filed in PubChem.
Rows were chosen to be rich in hits. Some 4.6% of all compounds tested hit in one or more screens of this group.
USP8 block: blocks human USP8 ubiquitin-rhodamine cleavage; purified USP8, Ub-rhodamine cleavage fluorescence, 30 min; actives 4.2% (n = 47,000); AID 1645853; inhibition, % at 20 µM; P40818
USP7 block: inhibitors of human USP7 deubiquitinase | actives 0.3% (n = 47,000) | inhibition, % at 20 µM | purified USP7, Ub-rhodamine cleavage fluorescence | Q93009
USP10 inh: human USP10 deubiquitinase inhibition | Q14694 | purified USP10, Ub-rhodamine fluorescence, 60 min | inhibition, % at 20 µM | actives 1.1% (n = 47,000)
UCHL1 block: inhibitors of human UCHL1 deubiquitinase | P09936 | purified UCHL1, Ub-rhodamine cleavage fluorescence | inhibition, % at 20 µM | actives 0.2% (n = 47,000) | AID 1645859
Target sequence (P09936 whole entry, looked up): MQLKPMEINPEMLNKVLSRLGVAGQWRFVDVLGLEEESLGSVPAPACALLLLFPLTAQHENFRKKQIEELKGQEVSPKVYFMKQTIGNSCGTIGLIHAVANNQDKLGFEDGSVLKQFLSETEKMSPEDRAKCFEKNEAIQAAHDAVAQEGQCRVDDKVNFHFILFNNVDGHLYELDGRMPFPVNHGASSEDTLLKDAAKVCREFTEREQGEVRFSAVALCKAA
Hits are given with their value; . = inactive; / = no result given. Cut-off read from the data, not from the text of the source: active = inhibition above about 30%; inactive = the rest.

SMILES	USP8 block	USP7 block	USP10 inh	UCHL1 block
Cc1cc(C(=O)COC(=O)c2ccc(C(C)(C)C)cc2)c(C)n1Cc1ccc2c(c1)OCO2	34.1	.	.	.
N#Cc1ccc(NC(=O)N2CCC(c3nc4c(nnn4Cc4ccc(F)cc4)c(=O)[nH]3)CC2)cc1	.	.	.	.
Cc1ccc(NC(=O)Cc2nnc3ccc(-c4nc(C)no4)cn23)c(C)c1	.	.	.	.
CC(=O)N1CCc2c(sc(NC(=O)C3CC3)c2C(N)=O)C1	50	.	.	.
O=S1(=O)CCN(CC2CCCO2)c2c(Oc3ccc(F)cc3)nc(F)c(Cl)c21 (configuration not stated)	70	.	.	.
O=c1[nH]c(C2CCN(S(=O)(=O)c3ccc(S(=O)(=O)NC4CC4)cc3)CC2)nc2c1nnn2Cc1c(Cl)cccc1Cl	32	.	31	.
N#Cc1c(N)nc2c(c1-c1ccccc1)CCc1ccccc1-2	.	.	.	.
CCCCN(CC)c1ncnc2c1sc1nc(-c3ccco3)c3c(c12)CC(C)(C)OC3	59	.	.	.
COc1ccc(C(=O)NCc2nnc(SCC(=O)Nc3cccc4ccccc34)o2)cc1	.	.	.	.
O=C(NCc1ccc2c(c1)OCO2)c1ccc(C2SCC(=O)N2Cc2ccco2)cc1 (configuration not stated)	36	.	.	.
O=C(Nc1ccc2c(c1)OCO2)c1cc(-c2ccncc2)nc2ccccc12	35	.	.	.
CCN(CC(=O)Nc1cc(C)on1)c1cccc2ccccc12	90	.	.	.
O=C(CNc1nc(Nc2ccccc2)nc(Nc2ccccc2)n1)Nc1ccccc1F	.	.	.	.
COc1ccc(-c2nn(-c3ccccc3)c3[nH]c(=O)c(CNC4CCCC4)cc23)cc1	.	.	.	.
COc1ccc(Cn2nnc(C(=O)NC3CCCCC3)c2-n2cccc2)cc1	49	.	.	.
CCN(CC)S(=O)(=O)c1ccc(O)c(NC(=O)COc2ccccc2F)c1	.	.	.	.
Cc1ccc(NCc2cc3c(-c4ccc(F)cc4)nn(-c4ccccc4)c3[nH]c2=O)cc1C	77.2	.	.	.
Cc1cccc(C(=O)N2CCc3cc(-c4nc(NC(=O)CN5CCc6ccccc6C5)sc4C)ccc32)c1	79	.	.	.
Cc1cc(C(=O)COC(=O)c2cc(=O)[nH]c3ccccc23)c(C)n1CC1COc2ccccc2O1 (configuration not stated)	.	.	.	.
C=C[C@]1(C)CC[C@]2(C)[C@@H](C1)[C@@H](O)C[C@H]1[C@]3(C)CCC[C@@]12OC3=O	.	.	38	.
O=C(NC(Cc1ccccc1)c1nc2ccccc2[nH]1)c1ccc2ccccc2n1 (configuration not stated)	.	.	.	.
CC(C)C(=O)N1CCc2cc(-c3csc(NC(=O)CN4CCCCC4)n3)ccc21	.	.	.	.
O=C(Oc1coc(CSc2ncccn2)cc1=O)c1c(F)cccc1F	46	.	.	.
CCOC(=O)c1cc2c(ccn2C)n1CC(=O)N1CCCCC1	.	.	.	.
CCn1c(=O)c(C(=O)NCc2cccnc2)c(O)c2ccccc21	.	/	.	.
SMILES	USP8 block	USP7 block	USP10 inh	UCHL1 block
Cc1cc(-c2ccnn2C(C)C)nc(C2CCN(C(=O)C(C)(C)C)CC2)n1	.	.	.	.
Cc1ccc(C)c(Nc2nc3c(S(=O)(=O)c4ccccc4)nnn3c3ccccc23)c1	39.2	.	.	.
COc1ccc(N2CCN(Cc3cc(=O)oc4cc(OC)ccc34)CC2)cc1	.	.	.	.
N#Cc1c2n(c(=O)n(CCOc3ccccc3F)c1=O)CCC2	33	.	.	.
CSc1ncccc1C(=O)OCc1ccccc1	.	.	.	74
Cc1ccc(S(=O)(=O)Nc2ccccc2C(=O)Nc2nc3ccc(Br)cc3s2)cc1	95	89	93	53
CCOc1ccc(-n2c(SCC(=O)N3CC(=O)Nc4ccccc43)nnc2-c2ccc(OC)cc2)cc1	.	.	.	.
O=C(Cn1nc(-c2ccc3c(c2)OCCO3)ccc1=O)Nc1ccc(Oc2ccccc2)cc1	.	.	.	.
O=C1CO[C@H]2CN(Cc3cn[nH]c3-c3ccccc3)C[C@@H]2N1	.	.	.	.
O=C(Nc1cnc(-c2cccc(Cl)c2)nc1)C1CCC1	30	.	.	.
Cc1ccnc(NC(=O)CC(c2cccc(F)c2)n2cccc2)c1 (configuration not stated)	.	.	.	.
Nc1c(-c2ccsc2)cnn1-c1ccccc1	57	.	.	.
CCOc1cc2c(cc1OCC)C(c1ccc(Cl)cc1)N(c1ccc(C(=O)O)cc1)C(=O)C2 (configuration not stated)	.	.	.	.
O=C(CSc1nc2ccccc2[nH]1)Nc1cccc2c1OCCO2	.	.	.	.
Cc1nn(C)cc1C(=O)N1CCC2(CC1)CC1(CO2)Nc2ccccc2-n2cccc21 (configuration not stated)	57	.	.	.
O=C(Cc1ccccc1)c1ccc(Br)s1	.	.	.	.
COc1ccc(CC(=O)Nc2cc(N3CCCS3(=O)=O)ccc2OC)cc1	.	.	.	.
COc1ccc(OC)c(NC(=O)CNC(=O)c2cc3c(OC)cccc3[nH]2)c1	30	.	.	.
Cc1cccc(NS(=O)(=O)c2ccc(N3CCCCS3(=O)=O)cc2)c1	.	.	.	.
CC(C)(C)C(=O)Nc1sc2c(c1-c1nc3ccccc3[nH]1)CCCC2	.	.	.	.
COCCCN1CCS(=O)(=O)c2c(Cl)c(F)nc(Oc3ccccc3F)c21	95	.	.	.
O=C(CSc1ccccc1)Nc1cccc2nsnc12	53	.	.	.
O=C(CSc1nnc2c3ccccc3nc(-c3ccco3)n12)N1CCCc2ccccc21	34	.	48	.
COCC(=O)N1CCCCCC1C1CCN(Cc2nc(C3CC3)no2)CC1 (configuration not stated)	.	.	.	.
COc1ccc(CN2C(=O)Cc3c(C)nc(C4CCNC4)nc32)cc1 (configuration not stated)	.	.	.	.
Cc1nn(-c2ccc(Cl)cc2)c2[nH]c(=O)c(CNc3ccc(C(C)(C)C)cc3)cc12	.	.	.	.
CNc1nccnc1C1CN(S(=O)(=O)c2ccc(C)cc2)CCO1 (configuration not stated)	.	.	.	.
COc1ccccc1OCCCn1c(CNC(=O)c2ccco2)nc2ccccc21	.	.	.	.
